{"source": "PubChem BioAssay", "note": "Active and inactive are the calls of the source.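 The calls were made as follows, unless noted: active = inhibition of the reporter signal at or above 50%; inactive = inhibition below 50%.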", "data": [{"assay": "inhibitors of Sendai virus-induced IRF3 signaling, primary screen, TLR/RLR signaling modifier project, cell-based, Sendai virus stimulus, luciferase, 10K MLSCN set (AID 602276;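 active = inhibition at or above 50% at 10 µM; inactive = inhibition below 50%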;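 also: firefly luciferase from ISG56 promoter only with Renilla not read in this screen; 0% = Sendai virus plus DMSO and 100% = medium plus DMSO without virus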)", "details": "HEK293 RL24 IRF3 luciferase reporter, at 10 µM, hits give high values", "values": [{"smiles": "CCCCS(=O)(=O)NC1=NCN(CCOC(=O)c2ccccc2)CN1", "inhibition": "13.9% (inactive)"}, {"smiles": "CCCCc1n[nH]c2c1C(=O)CC(C)(C)C2", "inhibition": "3.68% (inactive)"}, {"smiles": "COc1ccc(OCCSc2nc3ccccc3n2CC(=O)O)cc1", "inhibition": "16.6% (inactive)"}, {"smiles": "COc1ccc(OC)c(NC(=O)CSc2nnc(Cc3cccn3C)n2-c2ccc(F)cc2)c1", "inhibition": "19.4% (inactive)"}, {"smiles": "COc1ccc(N2CCN(C(=O)C(C)(C)Oc3ccc(Cl)cc3)CC2)cc1", "inhibition": "2.83% (inactive)"}, {"smiles": "O=C(Nc1ccncc1)C1c2ccccc2Oc2ccccc21", "inhibition": "12.2% (inactive)"}, {"smiles": "COCCN(CC(=O)NCc1ccccc1)C(=O)CCC(=O)Nc1ccccn1", "inhibition": "19.1% (inactive)"}, {"smiles": "COc1cc2c(cc1OC)C(c1ccc(C)o1)CC(=O)N2", "note": "(centres undefined)", "inhibition": "11.9% (inactive)"}, {"smiles": "Cc1cc(O)c(-c2cc(C(=O)Nc3ccc(S(=O)(=O)N4CCOCC4)cc3)[nH]n2)cc1C", "inhibition": "-12.1% (inactive)"}, {"smiles": "O=C(CSc1oc(-c2ccco2)nc1S(=O)(=O)c1ccccc1)NCC1CCCO1", "note": "(centres undefined)", "inhibition": "9.95% (inactive)"}, {"smiles": "NCCN1CCN(CCN)CC1", "inhibition": "12.2% (inactive)"}, {"smiles": "NC(=O)CSc1nnc(-c2cc3ccccc3o2)n1Cc1ccccc1", "inhibition": "19.8% (inactive)"}, {"smiles": "Cc1ccc(-n2nc(C)c3cc(C(=O)O)sc32)cc1", "inhibition": "12.6% (inactive)"}, {"smiles": "CC1CCN(C(=O)CSCC(=O)Nc2nc(-c3cccs3)cs2)CC1", "inhibition": "4.81% (inactive)"}, {"smiles": "COc1ccc(C2=NO[C@@H]3C(=O)N(c4cccc(C)c4C)C(=O)[C@H]23)cc1OC", "inhibition": "-20.9% (inactive)"}, {"smiles": "CCOc1ccccc1NC(=O)CC1Nc2cc(C)c(C)cc2NC1=O", "note": "(centres undefined)", "inhibition": "14.6% (inactive)"}, {"smiles": "CC1=C(C(=O)OCc2ccccc2)C(c2ccc(C)o2)C2=C(CCCC2=O)N1", "note": "(centres undefined)", "inhibition": "2.43% (inactive)"}, {"smiles": "Cc1c(C)n(C)c2ccc(C(=O)NCc3cccs3)cc12", "inhibition": "-5.31% (inactive)"}, {"smiles": "NC(=O)c1c(NC(=O)CN2CCCC2)sc2c1CCCC2", "inhibition": "-25.4% (inactive)"}, {"smiles": "CCOC(=O)c1sc(NC(=O)CSc2nnc3c4ccccc4n(CC)c3n2)nc1C", "inhibition": "-6.56% (inactive)"}, {"smiles": "CCS(=O)(=O)N1CCCC(C(=O)NCCc2ccc(OC)c(OC)c2)C1", "note": "(centres undefined)", "inhibition": "-5.06% (inactive)"}, {"smiles": "CC(=O)n1cc(-c2ccncc2)c2ccccc21", "inhibition": "-5.39% (inactive)"}, {"smiles": "CN(C1CCCCC1)S(=O)(=O)c1ccc(NC(=O)c2ccco2)cc1", "inhibition": "4.93% (inactive)"}, {"smiles": "COc1cccc(CN2CCN(C(=O)CC(C)C)CC2)c1", "inhibition": "10.5% (inactive)"}]}, {"assay": "inhibitors of poly I:C-induced TLR3 signaling, primary screen, cell-based, poly I:C stimulus, luciferase, 10K MLSCN set (AID 602277)", "details": "HEK293-TLR3 RL24 IRF3 luciferase reporter, at 10 µM, hits give high values", "values": [{"smiles": "COc1ccc(CNc2ccc(C(=O)O)cc2)cc1", "inhibition": "-15.8% (inactive)"}, {"smiles": "COc1ccc(-c2cc(O)cc(O)c2)cc1", "inhibition": "-88.2% (inactive)"}, {"smiles": "CCCC(=O)Nc1ccccc1-c1nnn(CC(=O)Nc2ccc(OCC)cc2)n1", "inhibition": "9.95% (inactive)"}, {"smiles": "CCOC(=O)c1c(-c2ccc(C)o2)csc1NC(=O)COC(=O)c1cccs1", "inhibition": "15.5% (inactive)"}, {"smiles": "O=C(Nc1cccc(Cl)c1)N1CCN(Cc2ccccc2)CC1", "inhibition": "-81.7% (inactive)"}, {"smiles": "C/C=C/COC(=O)c1[nH]c2c(c1C)C(=O)CC(c1ccco1)C2", "note": "(centres undefined)", "inhibition": "82.7% (active)"}, {"smiles": "CC(=O)NC(CCS(C)(=O)=O)C(=O)Nc1cccc(C)c1C", "note": "(centres undefined)", "inhibition": "38.7% (inactive)"}, {"smiles": "CCOC(=O)c1cn(CC)c2cc(N3CCOCC3)c(F)cc2c1=O", "inhibition": "10.9% (inactive)"}, {"smiles": "CCCCC(=O)NCCc1ccc(S(N)(=O)=O)cc1", "inhibition": "10.4% (inactive)"}, {"smiles": "CCOc1ccc(-c2c(C#N)c(N)nc3c2c(=O)n(C)c(=O)n3C)cc1OC", "inhibition": "16.4% (inactive)"}, {"smiles": "COc1ccc(NC(=O)c2cc(C)on2)cc1OC", "inhibition": "-8.62% (inactive)"}, {"smiles": "COc1ccc(CCNS(=O)(=O)c2ccc3oc(C(=O)O)c(C)c3c2)cc1OC", "inhibition": "21.9% (inactive)"}, {"smiles": "O=C(Nc1cccnc1)c1ccc2c(c1)C(=O)N(Cc1cccnc1)C2=O", "inhibition": "11.9% (inactive)"}, {"smiles": "CCCc1nnc2n1N=C(c1ccc(OC)c(OC)c1)CS2", "inhibition": "37.3% (inactive)"}, {"smiles": "CC(C)(C)NC(=O)CN(C(=O)CS(=O)CC(=O)Nc1ccc(F)cc1)c1ccc(Cl)cc1", "note": "(centres undefined)", "inhibition": "19.5% (inactive)"}, {"smiles": "O=C(Nc1nnc(CCN2CCCCC2)s1)C1CCCCC1", "inhibition": "16.5% (inactive)"}, {"smiles": "CCCCS(=O)(=O)NC1=NCN(CCOC(=O)c2ccccc2)CN1", "inhibition": "20.7% (inactive)"}, {"smiles": "CCCCc1n[nH]c2c1C(=O)CC(C)(C)C2", "inhibition": "19.2% (inactive)"}, {"smiles": "COc1ccc(OCCSc2nc3ccccc3n2CC(=O)O)cc1", "inhibition": "20.3% (inactive)"}, {"smiles": "COc1ccc(OC)c(NC(=O)CSc2nnc(Cc3cccn3C)n2-c2ccc(F)cc2)c1", "inhibition": "30.1% (inactive)"}, {"smiles": "COc1ccc(N2CCN(C(=O)C(C)(C)Oc3ccc(Cl)cc3)CC2)cc1", "inhibition": "28.4% (inactive)"}, {"smiles": "O=C(Nc1ccncc1)C1c2ccccc2Oc2ccccc21", "inhibition": "17.7% (inactive)"}, {"smiles": "COCCN(CC(=O)NCc1ccccc1)C(=O)CCC(=O)Nc1ccccn1", "inhibition": "19.4% (inactive)"}, {"smiles": "COc1cc2c(cc1OC)C(c1ccc(C)o1)CC(=O)N2", "note": "(centres undefined)", "inhibition": "30.4% (inactive)"}, {"smiles": "Cc1cc(O)c(-c2cc(C(=O)Nc3ccc(S(=O)(=O)N4CCOCC4)cc3)[nH]n2)cc1C", "inhibition": "-24.7% (inactive)"}, {"smiles": "O=C(CSc1oc(-c2ccco2)nc1S(=O)(=O)c1ccccc1)NCC1CCCO1", "note": "(centres undefined)", "inhibition": "20.2% (inactive)"}, {"smiles": "NCCN1CCN(CCN)CC1", "inhibition": "18.8% (inactive)"}, {"smiles": "NC(=O)CSc1nnc(-c2cc3ccccc3o2)n1Cc1ccccc1", "inhibition": "18.4% (inactive)"}, {"smiles": "Cc1ccc(-n2nc(C)c3cc(C(=O)O)sc32)cc1", "inhibition": "33.9% (inactive)"}, {"smiles": "CC1CCN(C(=O)CSCC(=O)Nc2nc(-c3cccs3)cs2)CC1", "inhibition": "-0.513% (inactive)"}, {"smiles": "COc1ccc(C2=NO[C@@H]3C(=O)N(c4cccc(C)c4C)C(=O)[C@H]23)cc1OC", "inhibition": "-5.53% (inactive)"}, {"smiles": "CCOc1ccccc1NC(=O)CC1Nc2cc(C)c(C)cc2NC1=O", "note": "(centres undefined)", "inhibition": "26% (inactive)"}, {"smiles": "CC1=C(C(=O)OCc2ccccc2)C(c2ccc(C)o2)C2=C(CCCC2=O)N1", "note": "(centres undefined)", "inhibition": "15.6% (inactive)"}, {"smiles": "Cc1c(C)n(C)c2ccc(C(=O)NCc3cccs3)cc12", "inhibition": "-32.8% (inactive)"}, {"smiles": "NC(=O)c1c(NC(=O)CN2CCCC2)sc2c1CCCC2", "inhibition": "-70.1% (inactive)"}, {"smiles": "CCOC(=O)c1sc(NC(=O)CSc2nnc3c4ccccc4n(CC)c3n2)nc1C", "inhibition": "7.93% (inactive)"}, {"smiles": "CCS(=O)(=O)N1CCCC(C(=O)NCCc2ccc(OC)c(OC)c2)C1", "note": "(centres undefined)", "inhibition": "-6.59% (inactive)"}, {"smiles": "CC(=O)n1cc(-c2ccncc2)c2ccccc21", "inhibition": "11.5% (inactive)"}, {"smiles": "CN(C1CCCCC1)S(=O)(=O)c1ccc(NC(=O)c2ccco2)cc1", "inhibition": "-6.73% (inactive)"}, {"smiles": "COc1cccc(CN2CCN(C(=O)CC(C)C)CC2)c1", "inhibition": "4.9% (inactive)"}]}]}
